Results on 40 compounds are retold here after PubChem BioAssay (Tox21).

Active and inactive are the calls of the source. A call without a number means that no potency is given here. Calls come from the whole dose curve; as a rule, active = well fitted curve in the direction sought with a large enough effect in the repeat runs; inconclusive = weak or mixed curves; inactive = flat fitted curve, though single readings scatter. Non-standard residues stand in square brackets, D forms with d. Residues, ends and D or L forms follow the SMILES beside them. pGlu = O=C1CC[C@@H](C(=O)O)N1

This experiment is described as follows: qHTS assay to test for compound auto fluorescence at 590 nm (red) in HepG2 cells (AID 720674). As to conditions: HepG2 autofluorescence, red 540/590 nm, 1 h; series mostly up to 46 µM. From the text: U.S. Tox21 Program National Center for Advancing Translational Sciences [NCATS] NIH Chemical Genomics Center [NCGC] U.S. Environmental Protection Agency [EPA] National Institutes of Environmental Health Sciences [NIEHS] National Toxicology Program [NTP] U.S. Food and Drug Administration [FDA] Tox21 Assay Overview: Compound auto fluorescence often interferes with screening of the compound library against various biological targets and signaling pathways. Some of these compounds may have fluorophoric properties. Such properties may interfere with the assay outputs resulting in false positives and/or negatives. To decrease such complications and ensure the compound activities are relevant in terms of biological response, the Tox21 10K compound library was screened for auto fluorescence. From the fluorophores used as reporter signals in our screening assays, the auto fluorescence equivalencies of compounds against three fluorophores have been evaluated: Triamterene, Fluorescein and Rose Bengal sodium for blue, green and red fluorescence, respectively. The fluorescence intensities were measured using Excitation/Emission wavelengths at 405/460nm, 485/535nm and 540/590nm for blue, green and red labels, respectively. This assay includes the red fluorescence data.
Tox21 Assay Protocol Summary: 2,000 HepG2 cells in 5 uL of culture medium (MEM containing 10% FBS) per well were dispensed into black wall/clear bottom 1536-well plates using a Multidrop Combi Dispenser (ThermoFisher Scientific, Waltham, MA). The assay plates were incubated overnight at 37 C to allow cell attachment to the well bottom, followed by the transfer of 23 nL compound or DMSO vehicle by a pintool work station (Kalypsys , San Diego, CA). After the assay plates were incubated for 1 hr at 37 C and 5% CO2, fluorescence intensities in the assay plates were measured by an Envision (PerkinElmer, Shelton, CT) plate reader using three labels for measuring blue, green and red fluorescence at […] 460, 535 and 590 nm respectively.
In general terms: Quantitative high-throughput screening tests each substance at several concentrations.
On to `C[C@]12CC[C@@H]3c4ccc(O)cc4CC[C@H]3[C@@H]1CC[C@@H]2OP(=O)(O)O`, for which the Potency result is “inactive”.

For the compound `CNC(=O)[C@H](Cc1c[nH]c2ccccc12)NC(=O)[C@@H](CC(=O)NO)CC(C)C`, the Potency entry is “inactive”.

For `CN1[C@@H]2CCC[C@H]1CC(NC(=O)c1nn(C)c3ccccc13)C2` (stereo not given in full), the Potency result was “inactive”.

With `CC1=C(C(=O)OCCN(Cc2ccccc2)c2ccccc2)C(c2cccc([N+](=O)[O-])c2)C(P2(=O)OCC(C)(C)CO2)=C(C)N1` (stereo not given), the Potency entry is “inactive”.

For `CCCCC(O)c1ccccc1` (stereo not given), the Potency entry was “inactive”.

As for `Nc1ccn(C[C@@H](CO)OCP(=O)(O)O)c(=O)n1`, the Potency entry is “inactive”.

Consider `CCCC(CCC)C(N)=O`, for which the Potency entry is “inactive”.

As for `CC(=O)N(CC(C)C(=O)O)c1c(I)cc(I)c(N)c1I` (stereo not given), the Potency entry was “inactive”.

In the case of `COc1ccc(CNCC(O)COc2ccc3[nH]c(=O)ccc3c2)cc1OC` (stereo not given), the Potency result is “inactive”.

`COc1c(O[C@@H]2O[C@H](CO)[C@@H](O)[C@H](O)[C@H]2O)cc2c(c1OC)-c1ccc(SC)c(=O)cc1[C@@H](NC(C)=O)CC2`: the Potency entry is “inactive”.

For the compound `COc1ccc(C[C@H](N)C(=O)N[C@H]2[C@@H](O)[C@H](n3cnc4c(N(C)C)ncnc43)O[C@@H]2CO)cc1`, the Potency result is “inactive”.

For the compound `CCCCCCCCCCCCCCCCCC(=O)OC[C@@H](O)[C@H]1OC[C@H](O)[C@H]1O`, the Potency result is “inactive”.

Consider `CCOC(=O)[C@H](CCc1ccccc1)N[C@@H](C)C(=O)N1CC2(C[C@H]1C(=O)O)SCCS2`, for which the Potency result was “inactive”.

Regarding `Cc1ccccc1`, the Potency result is “inactive”.

As for `C/C1=C2N=C(/C=C3N=C(/C(C)=C4\[N-][C@@](C)([C@@H]5N=C1[C@](C)(CCC(=O)NCC(C)OP(=O)(O)O[C@H]1[C@@H](O)[C@@H](n6cnc7cc(C)c(C)cc76)O[C@@H]1CO)[C@H]5CC(N)=O)[C@@](C)(CC(N)=O)[C@@H]4CCC(N)=O)[C@@](C)(CC(N)=O)[C@@H]\3CCC(N)=O)C(C)(C)[C@@H]/2CCC(N)=O.CC(=O)O.[Co]` (stereo not given in full), the Potency result was “inactive”.

Consider `CCCCCCCCCCCC(=O)OC[C@@H](O)C1OC[C@H](O)[C@H]1O` (stereo not given in full), for which the Potency result is “inactive”.

Regarding `Nc1ncnc(Nc2ccc(Cl)cc2)n1`, the Potency entry is “inactive”.

`COC(=O)C1=C(C)NC(C)=C(C(=O)O[C@H]2CCN(Cc3ccccc3)C2)[C@H]1c1cccc([N+](=O)[O-])c1`: the Potency entry was “inactive”.

For `O=[N+]([O-])O[C@@H]1CO[C@H]2[C@@H]1OC[C@@H]2O`, the Potency result is “inactive”.

For `CC(C)[C@@H](N)C(=O)O`, the Potency result was “inactive”.

On to `CCN(CC)CCOCCOC(=O)C(CC)(CC)c1ccccc1`, for which the Potency entry was “inactive”.

As for `CCCCCCCCCCCCCCCC(=O)OC[C@@H](O)[C@H]1OC[C@H](O)[C@H]1O`, the Potency entry was “inactive”.

Regarding `OCC(O)CO`, the Potency entry is “inactive”.

As to `CC(C)CN(C[C@@H](O)[C@H](Cc1ccccc1)NC(=O)O[C@@H]1CCOC1)S(=O)(=O)c1ccc(N)cc1`, the Potency result was “inactive”.

For `CO[C@@]1(NC(=O)C2SC(=C(C(N)=O)C(=O)O)S2)C(=O)N2C(C(=O)O)=C(CSc3nnnn3C)CS[C@@H]21` (stereo not given in full), the Potency result is “inactive”.

As for `COc1ccc2c(=O)c(C)c(-c3ccccc3)oc2c1CN(C)C`, the Potency entry was “inactive”.

For `Cn1c(O)c(N=NC(N)=S)c2ccccc21`, the Potency entry was “inactive”.

On to `C[C@]12CCC(=O)C=C1CC[C@@H]1[C@@H]2[C@@H](O)C[C@@]2(C)[C@H]1CC[C@]2(O)C(=O)COP(=O)(O)O`, for which the Potency entry was “inactive”.

As for `CN1c2c(nc(N)[nH]c2=O)NCC1CNc1ccc(C(=O)NC(CCC(=O)O)C(=O)O)cc1` (stereo not given), the Potency entry is “inactive”.

On to `CCCCCCCCCCCCCCCC(=O)OC[C@@H](COP(=O)([O-])OCC[N+](C)(C)C)OC(=O)CCCCCCCCCCCCCCC`, for which the Potency entry is “inactive”.

As to `O=C(OC1C[C@@H]2CC3C[C@H](C1)N2CC3=O)c1c[nH]c2ccccc12` (stereo not given in full), the Potency entry was “inactive”.

As for `CSc1nc2cc(Oc3cccc(Cl)c3Cl)c(Cl)cc2[nH]1`, the Potency result was “inactive”.

As to `C[C@]12C=CC(=O)N[C@@H]1CC[C@@H]1[C@@H]2CC[C@]2(C)[C@@H](C(=O)Nc3cc(C(F)(F)F)ccc3C(F)(F)F)CC[C@@H]12`, the Potency entry was “inactive”.

With `C=C1CC[C@H](O)CC1=C/C=C1\CCC[C@]2(C)[C@@H]([C@H](C)CC[C@@H](O)C(C)(C)O)CC[C@@H]12`, the Potency entry is “inactive”.

With `CC[C@H](C)[C@H](NC(=O)[C@H](Cc1ccccc1)NC(=O)[C@H](C)NC(=O)[C@H](CC(=O)O)NC(=O)[C@H](CCCCN)NC(=O)[C@H](CO)NC(=O)[C@@H]1CCCN1C(=O)[C@@H]1CCC(=O)N1)C(=O)NCC(=O)N[C@@H](CC(C)C)C(=O)N[C@@H](CCSC)C(N)=O` ([pGlu]PSKDAFIGLM-NH2), the Potency result was “inactive”.

For the compound `Cc1ccc(S(=O)(=O)NC(=O)N[C@@H](C)Cc2ccccc2)cc1`, the Potency result was “inactive”.

Consider `CCCCCCCCCCCCCCCC(=O)O[C@@H]1[C@@H](O)[C@@H](O)[C@@H]([C@H](NC(=O)[C@@H]2C[C@@H](CCC)CN2C)[C@H](C)Cl)O[C@@H]1SC`, for which the Potency result was “inactive”.

Consider `CC(O)[C@@H]1NC(=O)[C@H](CCCCN)NC(=O)[C@@H](Cc2c[nH]c3ccccc23)NC(=O)[C@H](Cc2ccccc2)NC(=O)[C@@H](NC(=O)[C@H](N)Cc2ccccc2)CSSC[C@@H](C(=O)N[C@H](CO)[C@@H](C)O)NC1=O` (stereo not given in full), for which the Potency result was “inactive”.

For `CCCCCC(O)/C=C/C=O` (stereo not given), the Potency entry was “inactive”.

For the compound `O=C(Cn1c(=O)sc2ccc(Cl)cc21)N1CCN(CCO)CC1`, the Potency result was “inactive”.
